Laboratory results reported in PubChem BioAssay (NCATS).
Records with an inconclusive call do not appear. Calls of active or inactive are those of the source. The call rests on the fitted dose curve; in most records, active means well fitted inhibition curve with a large enough effect; inconclusive means small, poorly fitted or top-dose-only effect; inactive means flat fitted curve, though single readings scatter.

Experiments:
Assay in all cases: Cytotoxic Profiling of Annotated Libraries Using Quantitative High-Throughput Screening (AID 1296008); further: nearly all actives have a fitted effect of over 60% in size
Conditions in all cases: Five cell lines viability, CellTiter-Glo ATP luminescence, 48-72 h; max response: stronger effect = lower value
[1] = test system: CRL-7250
Procedure, shortened: (§1)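 Compounds were pin-transferred onto cells and incubated 48 or 72 hr at 37 degree Celsius, 95% humidity. CellTiter-Glo was added, plates sat 10 min at room temperature, then ATP-coupled luminescence was imaged as the viability read-out.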

[2] = test system: HEK293
Procedure, shortened: as §1

[3] = test system: HaCat
Procedure, shortened: as §1

[4] = test system: KB-3-1
Procedure, shortened: as §1

[5] = test system: NIH3T3
Procedure, shortened: as §1

Measured: max response
On the % scale 0 is the no-effect control and ±100 the full control effect.

CC(C)(O)/C=C1/C(=O)C(C)(C)C(=O)C(C)(C)C1(O)O[C@@H]1O[C@H](COC(=O)c2cc(O)c(O)c(O)c2)[C@@H](O)[C@H](O)[C@H]1O (stereo not given in full)
inactive: [1] -11.2% | [2] | [3] | [4] | [5] 4.71%

NCc1c[nH]c(=S)n1C1CCc2c(F)cc(F)cc2C1 (stereo not given)
inactive: [1] -1.6% | [2] | [3] | [4] -6.7% | [5]

CCCCNC(=O)[C@@H]1Cc2ccccc2N1C(=O)[C@@H](N)CC
inactive: [1] -0.785% | [2] | [3] | [4] 6.18% | [5] 3.92%

O=C(/C=C/c1ccc(O)cc1)OCC1=C[C@@H](O)[C@@H]2C=CO[C@@H](O[C@@H]3O[C@H](CO)[C@@H](O)[C@H](O)[C@H]3O)[C@H]12
inactive: [1] -2.56% | [2] | [3] | [4] | [5]

C/C=C(\C)C(=O)OC[C@H]1O[C@H](O[C@H]2O[C@H](CO)[C@@H](OC(=O)/C(C)=C/C)[C@H](O)[C@H]2O[C@@H]2O[C@H](CO)[C@@H](O)[C@H](O)[C@H]2O)[C@H](O[C@@H]2O[C@H](CO)[C@@H](O)[C@H](O)[C@H]2O)[C@@H](O)[C@@H]1O
inactive: [1] -3.07% | [2] | [3] | [4] 8.89% | [5] 2.61%

COc1ccc(C)c2sc(NC(=O)c3ccncc3)nc12
inactive: [1] | [2] | [3] 4.45% | [4] | [5] 2.46%

O=C1[C@H](O[C@@H]2O[C@H](CO)[C@@H](O)[C@H](O)[C@H]2O)Oc2ccccc2N1O
inactive: [1] 1.51% | [2] | [3] | [4] 3.12% | [5] 0.0797%
